# According to PubChem BioAssay (Tox21):
# Values joined by “and” are separate entries in the source; they are usually repeats but may differ in a detail not shown here. Identical values can stand only once. Results filed as inconclusive are left out. A call without a number means that no potency is given here. A number with no mark means an inactive call. Active and inactive are the calls of the source. Unless noted, calls follow the shape of the full dose curve.
# How the values were obtained:
# [1] = qHTS assay to identify small molecule agonists of the vitamin D receptor (VDR) signaling pathway - cell viability counter screen (AID 743224; active = well fitted curve in the direction sought with a large enough effect in the repeat runs; an effect the other way counts as inactive or inconclusive; also: nearly all actives have a fitted effect of over 50% in size; also: potency is read from the fitted curve at half-maximal effect; as to activity change, negative = cytotoxicity: series mostly up to about 63 µM)
# Method in brief: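 Plated VDR-bla cells (4 h, 37C) received compound, incubated 16 h, then LiveBLAzer substrate 2 h RT; CellTiter-Glo added afterwards, luminescence read at 30 min.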
# [2] = qHTS assay to identify small molecule antagonists of the vitamin D receptor (VDR) signaling pathway - cell viability counter screen (AID 743225; active = well fitted curve in the direction sought with a large enough effect in the repeat runs; an effect the other way counts as inactive or inconclusive; also: nearly all actives have a fitted effect of over 50% in size; also: potency is read from the fitted curve at half-maximal effect)
# Method in brief: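 Parallel cytotoxicity test: VDR-UAS-bla HEK 293T, 3 nM (final) 1-alpha,25-dihydroxyvitamin D3 with test compound, 16 h, 37C. Endpoint is CellTiter-Glo luminescence in the same wells.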
# [3] = qHTS assay to identify small molecule agonists of the NFkB signaling pathway - cell viability counter screen (AID 1159515); also: nearly all actives have a fitted effect of over 55% in size; also: potency is read from the fitted curve at half-maximal effect; as to activity, negative = cytotoxic: series mostly up to about 61 µM
# Method in brief: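 Using the same wells as the NFkB reporter read, ME-180 NFkB-bla cells given compounds for 5 hr were assessed for viability via CellTiter-Glo, with luminescence taken after a 30 min room-temperature incubation.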
# [4] = qHTS assay to identify small molecule agonists of the endoplasmic reticulum stress response signaling pathway - cell viability counter screen (AID 1159517); also: nearly all actives have a fitted effect of over 50% in size; also: potency is read from the fitted curve at half-maximal effect;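 as to activity change, negative = cytotoxicity: HeLa cells carrying an ER stress response element beta-lactamase reporter; series mostly up to about 61 µM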
# Method in brief: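 ESRE-bla HeLa cells, 1,500 per well, seeded overnight then treated with compounds for 5 hr at 37 C. After the beta-lactamase read, viability in the same wells is measured by CellTiter-Glo luminescence after 30 min at room temperature.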
# [5] = qHTS assay to identify small molecule antagonists of the retinoid-related orphan receptor gamma (ROR-gamma) signaling pathway - cell viability counter screen (AID 1159520; active = well fitted curve in the direction sought with a large enough effect in the repeat runs; an effect the other way counts as inactive or inconclusive; also: nearly all actives have a fitted effect of over 50% in size; also: potency is read from the fitted curve at half-maximal effect)
# Method in brief: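 Tet-on ROR gamma CHO cells were given compounds for 2 hr, then doxycycline hyclate at 1 uM final, and incubated 16 hr at 37 C. Viability was measured as ATP content by CellTiter-Glo luminescence.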
# [6] = molecular target: Nuclear receptor ROR-gamma (Homo sapiens) (UniProt P51449); assay: qHTS assay to identify small molecule antagonists of the retinoid-related orphan receptor gamma (ROR-gamma) signaling pathway (AID 1159521; active = well fitted curve in the direction sought with a large enough effect in the repeat runs; an effect the other way counts as inactive or inconclusive; also: nearly all actives have a fitted effect of over 50% in size; also: potency is read from the fitted curve at half-maximal effect;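 as to activity change, negative = inhibition: CHO cells with doxycycline inducible ROR-gamma driving an RORE luciferase reporter; top concentration of the series differs between compounds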)
# Method in brief: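 Decreased RORE-driven luciferase luminescence indicates antagonism. Tet-on RORγ CHO cells received compound, then 1 uM final doxycycline 2 h later; signal read after 16 h incubation.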
# [7] = qHTS assay to identify small molecule agonists of the AP-1 signaling pathway - cell viability counter screen (AID 1159525); also: nearly all actives have a fitted effect of over 55% in size; also: potency is read from the fitted curve at half-maximal effect
# Method in brief: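 AP-1-bla ME-180 cells in Opti-MEM with 0.5% dialyzed FBS, compound exposure 5 h at 37 C in 15-point titration. Viability read in the same wells as ATP content by CellTiter-Glo luminescence, normalised to tetra-n-octylammonium bromide and DMSO controls.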
# [8] = qHTS assay to identify small molecule agonists of the endoplasmic reticulum stress response signaling pathway (AID 1159516; active = well fitted activation curve with a large enough effect in the signal ratio in the repeat runs, not every such curve was filed as active; the % refers to the signal ratio)
# Method in brief: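 An ESRE-bla HeLa cell assay: compounds were pin-transferred from DMSO onto overnight-plated cells and left 5 hr at 37 C. Substrate was then loaded for 2 hr at room temperature before reading fluorescence at 460 nm and 530 nm.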
# [9] = qHTS assay to identify small molecule agonists of the AP-1 signaling pathway (AID 1159526); also: potency is read from the fitted curve at half-maximal effect
# [10] = molecular target: Retinoic acid receptor RXR-alpha (Homo sapiens) (UniProt P19793); assay: qHTS assay to identify small molecule agonists of the RXR signaling pathway (AID 1159527); also: nearly all actives have a fitted effect of over 35% in size; also: potency is read from the fitted curve at half-maximal effect
# Chain of Retinoic acid receptor RXR-alpha (Homo sapiens) (P19793 whole entry, looked up): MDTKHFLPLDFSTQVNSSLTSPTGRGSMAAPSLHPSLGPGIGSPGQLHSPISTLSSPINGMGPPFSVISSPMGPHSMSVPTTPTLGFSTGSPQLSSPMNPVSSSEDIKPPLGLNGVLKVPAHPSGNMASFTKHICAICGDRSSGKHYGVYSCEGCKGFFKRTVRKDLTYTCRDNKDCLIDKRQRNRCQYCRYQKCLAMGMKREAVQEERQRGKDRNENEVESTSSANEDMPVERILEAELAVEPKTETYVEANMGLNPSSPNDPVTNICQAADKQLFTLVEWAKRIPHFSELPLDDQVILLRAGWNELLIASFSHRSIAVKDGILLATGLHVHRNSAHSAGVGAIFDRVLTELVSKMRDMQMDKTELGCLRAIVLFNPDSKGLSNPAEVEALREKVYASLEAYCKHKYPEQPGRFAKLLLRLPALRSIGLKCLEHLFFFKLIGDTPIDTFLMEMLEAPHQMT
# Method in brief: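 16 hr incubation of compound-treated RXR-alpha-UAS-bla HEK 293T cells (2% charcoal-stripped FBS, 37 C) preceded a 2 hr room-temperature LiveBLAzer FRET substrate step and blue/green fluorescence measurement.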
structure (smiles),measurement,setting,value
[Cl][Hg][c]1ccccc1,Potency,[1],692 nM (active)
same,Potency,[2],692 nM (active)
same,Potency,[3],3.89 µM (active)
same,Potency,[4],11 µM (active)
same,Potency,[5],1.09 µM (active)
same,Potency,[6],611 nM (active)
same,Potency,[7],1.38 µM (active)
CC(=O)C(Cl)C(=O)N(C)C (centres undefined),Potency,[1],inactive
same,Potency,[2],inactive
same,Potency,[3],inactive
same,Potency,[8],inactive
same,Potency,[7],inactive
same,Potency,[9],inactive
same,Potency,[10],inactive
Oc1cc(Cl)c(Cl)c(Cl)c1Cl,Potency,[1],24000 nM (active)
same,Potency,[3],inactive
same,Potency,[4],inactive
same,Potency,[5],53.2 µM (active)
same,Potency,[6],23800 nM (active)
same,Potency,[7],inactive
O=C(O)CCCCCCNC1c2ccccc2CCc2ccccc21,Potency,[2],inactive
same,Potency,[3],inactive
same,Potency,[4],inactive
same,Potency,[5],inactive
same,Potency,[6],inactive
same,Potency,[7],inactive
same,Potency,[9],10.7 µM (active)
same,Potency,[10],inactive
C[C@]12C/C(=C/O)C(=O)C[C@@H]1CC[C@@H]1[C@@H]2CC[C@@]2(C)[C@H]1CC[C@]2(C)O,Potency,[2],inactive
same,Potency,[3],inactive
same,Potency,[4],24.8 µM (active) and 16.9 µM (active)
same,Potency,[5],61.7 µM (active)
same,Potency,[6],30.9 µM (active) and 29.8 µM (active)
same,Potency,[7],inactive
same,Potency,[9],inactive
COC(=O)c1ccccc1S(=O)(=O)NC(=O)Nc1nc(C)nc(OC)n1,Potency,[2],inactive
same,Potency,[3],inactive
same,Potency,[8],inactive
same,Potency,[7],inactive
same,Potency,[9],inactive
same,Potency,[10],inactive
O=C1C[C@@H]2OCC=C3CN4CC[C@]56c7ccccc7N1[C@H]5[C@H]2[C@H]3C[C@H]46,Potency,[1],inactive
same,Potency,[2],inactive
same,Potency,[3],inactive
same,Potency,[4],inactive
same,Potency,[5],inactive
same,Potency,[6],inactive
same,Potency,[7],inactive
same,Potency,[9],inactive
CNC(=O)Oc1cc(C)cc(C(C)C)c1,Potency,[1],inactive
same,Potency,[3],inactive
same,Potency,[8],inactive
same,Potency,[9],inactive
same,Potency,[10],11 µM (active)
N#CC(C#N)=NNc1cccc(Cl)c1,Potency,[1],6920 nM (active)
same,Potency,[3],inactive
same,Potency,[4],inactive
same,Potency,[5],2.73 µM (active)
same,Potency,[6],486 nM (active)
same,Potency,[7],inactive
S=C=NCCc1ccccc1,Potency,[1],inactive
same,Potency,[3],inactive
same,Potency,[8],inactive
CC1=C2C[C@H]3[C@@H](CC=C4C[C@@H](O)CC[C@@]43C)[C@@H]2CC[C@]12O[C@@H]1C[C@H](C)CN[C@H]1[C@H]2C,Potency,[1],inactive
same,Potency,[3],inactive
same,Potency,[8],inactive
same,Potency,[6],8410 nM (active)
same,Potency,[7],inactive
C[N+]1(C)[C@@H]2CC[C@H]1CC(OC(=O)C(CO)c1ccccc1)C2 (some centres undefined),Potency,[1],inactive
same,Potency,[2],inactive
same,Potency,[3],inactive
same,Potency,[8],inactive
same,Potency,[7],inactive
same,Potency,[9],inactive
same,Potency,[10],inactive
Nc1ccc(N=Nc2ccccc2)cc1,Potency,[3],inactive
same,Potency,[4],inactive
same,Potency,[5],inactive
same,Potency,[6],inactive
same,Potency,[7],inactive
COP(=S)(OC)Oc1ccc([N+](=O)[O-])c(C)c1,Potency,[1],inactive
same,Potency,[2],inactive
same,Potency,[3],inactive
same,Potency,[4],inactive
same,Potency,[5],inactive
same,Potency,[6],inactive
same,Potency,[7],inactive
same,Potency,[9],inactive
same,Potency,[10],inactive
Brc1cccc(-c2ccccc2)c1,Potency,[1],inactive
same,Potency,[3],inactive
same,Potency,[4],inactive
same,Potency,[5],inactive
same,Potency,[6],inactive
same,Potency,[7],inactive
same,Potency,[9],inactive
CCOP(=S)(OCC)SC(CCl)N1C(=O)c2ccccc2C1=O (centres undefined),Potency,[1],inactive
same,Potency,[2],inactive
same,Potency,[3],inactive
same,Potency,[8],inactive
same,Potency,[6],inactive
same,Potency,[7],inactive
same,Potency,[9],inactive
Clc1c(Cl)c(Cl)c(Cl)c(Cl)c1Cl,"activity change, negative = cytotoxicity",[1],2.99% [at 5.95 µM]
same,"viability change, negative = cytotoxic",[2],-2.04% [at 6.95 µM]
same,"activity, negative = cytotoxic",[3],7.25% [at 6.95 µM]
same,activation,[8],-1.07% [at 6.95 µM]
same,"activity change, negative = inhibition",[6],5.22% [at 8.39 µM]
same,"viability change, negative = cytotoxic",[7],5.85% [at 6.97 µM]
same,activation,[9],-2.52% [at 6.97 µM]
same,activation,[10],5.73% [at 6.98 µM]
[O]=[Cr](=[O])([OH])[O][Cr](=[O])(=[O])[OH],Potency,[1],17.5 µM (active) and 21.8 µM (active)
same,Potency,[2],19.7 µM (active) and 21.8 µM (active)
same,Potency,[3],30.8 µM (active)
same,Potency,[4],22.1 µM (active) and 34.6 µM (active)
same,Potency,[6],4.9 µM (active) and 4.32 µM (active)
same,Potency,[7],24.8 µM (active)
same,Potency,[9],inactive
N#Cc1sc2c(=O)c3ccccc3c(=O)c=2sc1C#N,Potency,[2],11000 nM (active)
same,Potency,[3],1.95 µM (active)
same,Potency,[5],2.17 µM (active)
same,Potency,[6],13700 nM (active)
same,Potency,[7],0.389 µM (active)
CC(=O)[O][Sn]([c]1ccccc1)([c]1ccccc1)[c]1ccccc1,Potency,[1],87.1 nM (active)
same,Potency,[2],219 nM (active)
same,Potency,[3],2.45 µM (active)
same,Potency,[4],13.8 µM (active)
same,Potency,[5],0.0969 µM (active)
same,Potency,[6],24.3 nM (active)
